According to PubChem BioAssay AID504937 (National Center for Advancing Translational Sciences (NCATS), 2011):
Hit rate of the full screen: of about 340,000 compounds, about 20 (0.006%) were called active. Calls follow the shape of the dose curve; as a rule, active = well fitted inhibition curve with a large enough effect; inconclusive = small, poorly fitted or top-dose-only effect; inactive = no such curve, though single readings can be large or run the other way. The sample as a whole holds a higher share of actives than the screen did.

Biological target: Sphingomyelin phosphodiesterase (Homo sapiens) (UniProt P17405)
Experiment: Inhibitors of Secretory Acid Sphingomyelinase (S-ASM): qHTS
Settings: placental ASM, HMU-PC fluorogenic substrate, 60 min; series mostly up to 57.5 µM
Text: Atherosclerosis is the underlying process for cardiovascular disease and thus is a major contributor to disease burden in the population. […] Thus, selective small molecule inhibitors of S-ASM should block LDL modification and reduce aortic LDL retention and may serve as new agents for the treatment of atherosclerosis. In a collaboration between National Heart, Lung, and Blood Institute and the NCGC a high-throughput amenable screen was developed to identify potent and selective small molecule inhibitors of S-ASM. This enzymatic, fluorescent screen uses an ASM enzyme preparation derived from human placenta and was tested against the NIH Molecular Libraries Small Molecule Repository (MLSMR). NIH Chemical Genomics Center [NCGC] NIH Molecular Libraries Probe Centers Network [MLPCN] MLPCN Grant: MH093173-01 Assay Submitter (PI): Alan Remaley, National Heart, Lung, and Blood Institute and Wei Zhen, NIH Chemical Genomics Center
Two microliters of ASM enzyme (1:150 dilution from stock) are dispensed in 1536-well plate. 23 nL of compound and control are pinned into assay plate using the Kalypsys pintool. The plates are then incubated for 10 minutes at ambient room temperature. Then, 2 uL of the flurogenic substrate, HMU-PC0, (9 uM final) are added to the plate. An incubation for 60 minutes takes place at 37 masculineC. After that, 4 uL of stop solution is added to raise the pH to 10 to end the kinetic reaction. Plate is read on ViewLux, with detection set at Ex = 386 (10) nm and Em = 447 (10) nm.
Potency is read from the fitted curve at half-maximal effect.

Sequence of Sphingomyelin phosphodiesterase (Homo sapiens) (P17405 47-631 limits assumed): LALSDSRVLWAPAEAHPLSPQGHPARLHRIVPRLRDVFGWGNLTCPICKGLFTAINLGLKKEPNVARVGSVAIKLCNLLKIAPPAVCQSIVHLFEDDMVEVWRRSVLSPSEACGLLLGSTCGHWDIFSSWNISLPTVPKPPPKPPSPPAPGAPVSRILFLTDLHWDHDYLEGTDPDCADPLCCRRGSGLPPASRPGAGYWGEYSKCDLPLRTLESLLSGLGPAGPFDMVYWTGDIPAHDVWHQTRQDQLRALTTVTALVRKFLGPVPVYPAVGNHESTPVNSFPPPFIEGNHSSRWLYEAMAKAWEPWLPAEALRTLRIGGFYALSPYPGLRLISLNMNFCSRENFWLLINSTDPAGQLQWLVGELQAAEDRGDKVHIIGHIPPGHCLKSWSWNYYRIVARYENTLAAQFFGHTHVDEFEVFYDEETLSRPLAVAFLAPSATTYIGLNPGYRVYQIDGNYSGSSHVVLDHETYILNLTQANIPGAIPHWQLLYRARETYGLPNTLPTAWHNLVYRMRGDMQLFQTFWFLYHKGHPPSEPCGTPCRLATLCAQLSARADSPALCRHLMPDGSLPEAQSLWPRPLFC

Potency, inactive:
O=S1(=O)CCN2C(=N1)SC1=C2CCN(Cc2ccccc2)C1
CCOC(=O)c1ccccc1NC(=S)N1CCC(C(N)=O)CC1
COc1cccc(NC(=O)CSc2nnc(Cc3ccc(OC)c(OC)c3)o2)c1
COCc1c(C(=O)N/N=C(\C)c2ccncc2)nnn1-c1nonc1N
CSCCC(NC(N)=O)C(=O)N(C)CC(=O)Nc1ccc(C)cc1 (configuration not stated)
Cc1ccc(-c2nc(C)sc2CC(=O)OCC(=O)Nc2c(F)cccc2F)cc1
Cc1cc(OCC(=O)N(C)c2c(N)n(Cc3ccccc3)c(=O)[nH]c2=O)c(C(C)C)cc1Cl
O=S(=O)(NCCCN1CCOCC1)c1ccc(F)c(Cl)c1
CSCCC(=O)N1CCCC(CNC(=O)c2ccccc2Cl)C1 (configuration not stated)
COc1ccc(NC(=O)NN2CCN(C)CC2)c(OC)c1
CCOC(=O)C1CCN(C(=O)C2CCN(S(=O)(=O)CC)CC2)CC1
COc1ccc2c(C)c(CCC(=O)NC3CC3)c(=O)oc2c1C
Cc1ccc(S(=O)(=O)NC(=O)c2cccc(C)c2)cc1
O=C(Nc1cccnc1Oc1ncnc2cc(Cl)ccc12)c1ccc(F)cc1
COc1ccc2c(c1)C(NS(=O)(=O)OCC(Cl)(Cl)Cl)CCC2 (configuration not stated)
O=C(O)CSCC(=O)Nc1ccc(C(F)(F)F)cc1
Cc1ccc2nc(SCC(=O)Nc3cccc4ccccc34)nc(=O)n2c1
CCOc1ccc(-c2nc(C)sc2CC(=O)O)cc1
CC(C)Cn1c(SCC(=O)Nc2ccc(Cl)cc2F)nc(O)cc1=O
CC[C@@]12C(=O)N(c3ccccc3)C(=O)N1[C@H](c1ccc(Br)cc1)[C@@H]1C(=O)N(C(C)(C)C)C(=O)[C@@H]12
CCN(CC(=O)NCc1cccs1)C(=O)/C=C/c1ccc(C)cc1
O=S(=O)(c1ccccc1)N1CCC(c2ccccc2)CC1
CCOC(=O)c1cc(-c2ccc(F)cc2)n(CC(=O)NCc2ccccn2)c1C
COc1ccc(C2/C=C\CN(CC(C)C)CC(=O)N2Cc2ccc(F)cc2)cc1 (configuration not stated)
CCOC(=O)C1=CN(Cc2ccc(Br)cc2)S(=O)(=O)N(C)C1C (configuration not stated)
CC(=O)C1=C(C)NC2=C(C(=O)CC(C)(C)C2)C1C (configuration not stated)
O=C(c1ccc(F)cc1)N1CCC(C(=O)N2CCN(S(=O)(=O)c3ccccc3Br)CC2)CC1
CCOc1ncccc1C(=O)OCC(=O)Nc1cccc(S(=O)(=O)N2CCCCCC2)c1
CCC(CC)C(=O)Nc1ccc(S(=O)(=O)Nc2nccs2)cc1
CC(C)CN(C(=O)c1cccc(S(=O)(=O)N2CCCCC2)c1)C1CCS(=O)(=O)C1 (configuration not stated)
O=C(N/N=C/c1cccc2cccnc12)[C@H]1C[C@@H]1c1ccccc1
CCOC(=O)C1(Cc2cccc(OC)c2)CCN(Cc2csc(C(C)=O)c2)CC1
O=C1c2ccccc2C2=Nc3ccccc3SC(c3ccccc3F)C12 (configuration not stated)
NS(=O)(=O)c1ccc(NC(=S)NNC(=O)c2cccs2)cc1
CCn1c(O)c2ccc(C(=O)N=NC(=O)c3cccnc3)cc2c1O
O=C(NNS(=O)(=O)c1ccc(F)cc1)C1CCCCC1
COc1ccc(CN2CCOC2=O)cc1OC
Nc1ccccc1C(=O)NC1CCCCNC1=O (configuration not stated)
COc1ccc(Cl)cc1C=CC=NNC(=O)c1ccncc1
Cc1c(C)c2c(OCC(=O)N[C@@H](C(=O)O)c3ccccc3)cc3c(c2oc1=O)CCC(C)(C)O3
CC1CCCCC1NC(=O)CCS(=O)(=O)c1cccc2nonc12 (configuration not stated)
O=C1/C(=C/c2ccc(F)cc2)SC(=S)N1NS(=O)(=O)c1ccccc1
CN(c1ccc2nc3ccccc3c(=O)n2n1)C1CCCCC1
CC(C)Cn1cnc2c1c(=O)n(CC(=O)NN)c(=O)n2Cc1ccccc1
Cc1ccc(S(=O)(=O)NC(C)C(=O)NCc2ccc(Cl)cc2)cc1 (configuration not stated)
Cc1ccc(N(C(=O)c2snc(C(N)=O)c2N)C(C(=O)NCC2CCCO2)c2c[nH]c3ccccc23)cc1 (configuration not stated)
COc1ccccc1CCNS(=O)(=O)c1cc2c3c(c1)C(C)C(=O)N3CCC2 (configuration not stated)
C=CCC(Nc1ccccc1)c1cccc(OC)c1OC (configuration not stated)
CCOC(=O)c1cc(S(=O)(=O)NCCc2ccc(OC)c(OC)c2)cn1C
Cc1ccsc1/C=N/NC(=O)Cc1cc(=O)[nH][nH]1
O=C1COc2c1ccc(O)c2O
Cn1c(=O)n(C)c(=O)n(CC(=O)N2CCCCC2)c1=O
Cc1cccc(OCC(=O)OCC(=O)Nc2ccc(Cl)cn2)c1
CC1C(=O)N2CCCc3cc(S(=O)(=O)NCc4ccc(F)cc4)cc1c32 (configuration not stated)
O=C(CSc1nc2[nH]c(=O)[nH]c(=O)c2s1)Nc1cccc(F)c1
CCOC(=O)c1c(C2CC2)csc1NC(=O)CSCc1c(C)noc1C
Cc1ccc(S(=O)(=O)Nc2ccccc2CNc2c(C)n(C)n(-c3ccccc3)c2=O)cc1
Cc1c(C(C)CCCO)oc(=O)c2c1Oc1c(C)c(C(C)C[C@@H](C)O)oc(=O)c1C2 (some centres not stated)
O=C1N[C@H](Cc2c[nH]c3ccccc23)COC(=O)[C@H](Cc2ccc(F)cc2)C/C=C\C[C@H]1CC(=O)N(CCO)Cc1ccccc1
COc1nc(OC)nc(N(C)CCO)n1
O=C(NCC(=O)N(CC1CCCO1)C(C(=O)NC1CCCCC1)c1ccccc1)c1ccco1 (configuration not stated)
COc1ccc(SCCN2CCN(CC(C)C)CCC2=O)cc1
C=CCN1C(=O)c2ccc(C(=O)N3CCC(C(=O)OCC)CC3)cc2C1=O
CCOc1ccc(N2C(=O)Nc3ccccc3C2(O)C(=O)NCc2ccco2)cc1 (configuration not stated)
CSCCC(NS(=O)(=O)c1ccc2c(c1)oc(=O)n2C)C(=O)NC1CCCc2ccccc21 (configuration not stated)
COc1ccc(C(=O)N(C)CC(O)c2ccccc2)cc1OC1CCN(C(C)=O)CC1 (configuration not stated)
COc1cc(OC)cc(C(=O)Nc2nnc(SCC(=O)NCC3CCCO3)s2)c1 (configuration not stated)
Cc1ccc(N(C(=O)CNC(=O)c2ccco2)C(C(=O)NC2CCCC2)c2ccncc2)cc1 (configuration not stated)
COC(=O)C1=C(C)N(C)C(C)=C(C(=O)OC)C1c1cccc(Br)c1
CCCn1c(C)cc(C(=O)COC(=O)c2c(C)nn(-c3ccccc3)c2C)c1C
CCC(C)N1C(=O)S/C(=C/c2ccc(Sc3nc4ccccc4[nH]3)o2)C1=O (configuration not stated)
COC(=O)c1ccc(CN2CCCC(C(=O)Nc3cccc(-n4cnnn4)c3)C2)cc1 (configuration not stated)
COc1cccc(N(C(=O)c2ccn[nH]2)C2(C(=O)Nc3c(C)cccc3C)CCCCC2)c1
Cc1nn(Cc2ccc(C(=O)N3N=C(C(F)F)CC3(O)C(F)F)cc2)c(C)c1[N+](=O)[O-] (configuration not stated)
Cn1c(=O)c2c(n(Cc3ccccc3)c1=O)NC(=O)C2CC(=O)N1CCc2ccccc2C1 (configuration not stated)
COc1ccc([C@H]2CC(=O)C=C(c3ccc(OC(F)(F)F)cc3)C2)cc1OC
CN(C(=O)c1ccccc1)c1nccnc1C#N
COC(=O)c1ccc(C2NC(=O)NC(C)=C2C(=O)N(C)C)cc1 (configuration not stated)
CSc1nnc(-c2ccc(C(F)(F)F)cn2)o1
Cc1cccc(C(=O)O)c1[N+](=O)[O-]
COc1cccc(-n2c(=S)sc3c(=O)n(-c4ccccc4C)c(SCC(=O)O)nc32)c1
COc1cc(/C=C/C(=O)N2c3ccccc3Sc3ccc(C(F)(F)F)cc32)cc(OC)c1OC
CC(=O)N1c2ccc(S(=O)(=O)N(C)CC(=O)N(C)Cc3ccccc3)cc2CC1C (configuration not stated)
Cc1cccc(-[n+]2c(-c3cccc(Br)c3)[nH]c3nc4ccccc4nc32)c1
COCC(=O)N(C)[C@H]1C[C@H]2c3cc(Oc4ccccc4C)ccc3CCN2C(=O)[C@H]1[C@H](C)O
Cc1cccc(NC(=O)Cn2cc(C(=O)c3ccco3)c3ccccc32)c1
Nc1cccc2c1C(=O)N(Cc1nnc(-c3ccccc3Br)o1)C2=O
CCCn1nnc(NC(=O)COc2ccc(CC)cc2)n1
CC/C(Cc1ccccc1)=N/NC(=O)CCn1nnc2ccccc21
O=S(=O)(c1ccc(F)cc1)N1CCN(C(=S)NCc2ccco2)CC1
CSCCC(NC(=O)c1ccccc1)C(=O)N1CCN(Cc2ccc(Cl)cc2)CC1 (configuration not stated)
CS(=O)(=O)N(Cc1ccccc1Cl)c1ccc(C(=O)NCc2cccnc2)cc1
S=c1[nH]nc(Nc2ccccc2)s1
COc1ccc(C(C(=O)NC2CCCCC2)N(C(=O)Cc2c[nH]c3ccccc23)c2ccccc2)cc1OC (configuration not stated)
COc1ccc(CN2CCC(n3nccc3NC(=O)CCCc3ccccc3)CC2)cc1C
CC1CCN(c2ccc(S(=O)(=O)Nc3cc(C(=O)O)cc(C(=O)O)c3)cc2[N+](=O)[O-])CC1
COc1ccc(CNC(=O)CN(C(=O)c2csnn2)c2cnc3ccccc3c2)cc1
CC(=O)c1cccc(NC(=O)C2CCCN(S(=O)(=O)c3cccc4nonc34)C2)c1 (configuration not stated)
Cc1ccc(C(=O)NCC(=O)NCc2cc(=O)n(C)c(=O)n2C)cc1
COC(=O)[C@@H]1C[C@@]2(O)[C@H](O)[C@H](O)[C@H](O)C[C@H]2N1Cc1ccc(C)s1
N=C1C(=O)OCC1c1ccccc1NC(=O)CN1CCCCC1 (configuration not stated)

Potency, active:
COc1cc(/C=C2\SC(=S)N(Nc3ncc(C(F)(F)F)cc3Cl)C2=O)cc(OC)c1OC 28.2 µM
